# Screens: PubChem BioAssay, National Center for Advancing Translational Sciences (NCATS)
# Hits are enriched below; roughly 12% of the tested compounds scored in any of these assays.
# JMJD2A Tudor: qHTS Assay for Inhibitors of JMJD2A-Tudor Domain | AlphaScreen JMJD2A-Tudor / H3K4me3 peptide binding | AID 504339, 2011 | 4.4% of 390,000 active | Lysine-specific demethylase 4A (Homo sapiens), O75164 | Potency, µM (doses to about 114 µM), inactives show at the highest dose activity change, negative = inhibition, most hits filed as inhibitors; note: % is set by controls: 0 for no effect and ±100 for the full control effect; nearly all actives have a fitted effect of over 50% in size
# G9a block: qHTS Assay for Inhibitors of Histone Lysine Methyltransferase G9a. Histone-lysine N-methyltransferase EHMT2 (Homo sapiens), Q96KQ7. G9a H3K9 monomethylation, AlphaScreen, 2 h. Potency, µM (top dose mostly 102 µM), for the others: at the top dose activity, negative = inhibition, actives largely listed as inhibitors. 8.8% of 350,000 active. AID 504332, 2011; note: % is set by controls: 0 for no effect and ±100 for the full control effect; nearly all actives have a fitted effect of over 75% in size
# Target sequence (Q96KQ7 913-1193 limits assumed): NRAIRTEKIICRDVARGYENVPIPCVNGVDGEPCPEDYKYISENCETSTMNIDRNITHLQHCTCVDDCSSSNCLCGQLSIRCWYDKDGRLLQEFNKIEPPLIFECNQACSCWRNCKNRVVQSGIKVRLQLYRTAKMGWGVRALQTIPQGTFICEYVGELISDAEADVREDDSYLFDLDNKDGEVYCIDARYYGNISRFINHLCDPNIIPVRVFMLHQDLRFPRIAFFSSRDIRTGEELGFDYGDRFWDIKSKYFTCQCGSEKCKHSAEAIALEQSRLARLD
#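 Enzyme 20 nM + cpd, 15 min RT; add b-H3K9 pep 500 nM / SAM 20 uM; 2 h RT; anti-H3K9me1 Ab 0.5 ug/mL + SA donor / anti-rabbit acceptor beads 20 ug/mL each, 10 min; AlphaScreen read.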
# BAZ2B inh: qHTS Assay for Inhibitors of BAZ2B. 4.4% of 360,000 active. AlphaScreen BAZ2B-H3K14Ac peptide displacement. Bromodomain adjacent to zinc finger domain protein 2B (Homo sapiens), Q9UIF8. Potency, µM (titrated, usually from 114 µM), for the others: at the top dose activity change, negative = inhibition, actives largely listed as inhibitors; note: % is set by controls: 0 for no effect and ±100 for the full control effect; nearly all actives have a fitted effect of over 60% in size
#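 AlphaScreen displacement of biotin-H3(5-23)K14Ac peptide (50 nM final) from BAZ2B (50 nM final) in PBS pH 7.4, 0.01% Tween-20; complex preformed 30 min RT, then compounds (top 110 uM) 30 min RT, beads 20 min dark.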
# Sfp PPTase inh: qHTS Assay for Inhibitors of Bacillus subtilis Sfp phosphopantetheinyl transferase (PPTase); 3.5% of 310,000 active; Potency, µM, for inactives: largest response in the series, negative = inhibition, hits mostly inhibitors; Biochemical Sfp PPTase activity, qHTS;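 note: the enzyme is Sfp with the accession as filed and its product quenches rhodamine fluorescence; 0% = enzyme reaction without inhibitor and -100% = no enzyme wells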
#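 Sfp 15 nM + cpd, 15 min RT; start w/ rhodamine-CoA 5 uM, BHQ-2-YbbR 12.5 uM (final); 50 mM Hepes pH 7.6, 10 mM MgCl2, 0.01% NP-40, 0.01% BSA; read 525/598 nm at 0 and 30 min.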
# HP1b binding inh: HTS for Inhibitors of HP1-beta Chromodomain Interactions with Methylated Histone Tails. AlphaScreen HP1-beta / biotin-H3K9me3 peptide binding. Potency, µM (highest dose often 114 µM), without a hit: top-dose activity change, negative = inhibition, most hits filed as inhibitors. 0.56% of 390,000 active. AID 540317, 2011; note: nearly all actives have a fitted effect of over 70% in size
# Target sequence (P83916 whole entry, looked up): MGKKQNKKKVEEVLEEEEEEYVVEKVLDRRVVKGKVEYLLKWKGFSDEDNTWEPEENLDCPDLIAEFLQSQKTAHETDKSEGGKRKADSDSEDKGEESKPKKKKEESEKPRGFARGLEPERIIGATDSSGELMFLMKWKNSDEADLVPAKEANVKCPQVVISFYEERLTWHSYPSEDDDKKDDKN
#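 HP1-beta protein (50 nM final) preincubated 30 min at room temperature with biotinylated H3(1-18)K9me3 peptide (50 nM) in PBS pH 7.4, 0.01% Tween-20, then compound added for 30 min. AlphaScreen streptavidin donor/nickel chelate acceptor beads (10 ug/mL final), 30 min dark, luminescence read.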
# * hit, by the source's call; ? = inconclusive; nt = no result shown; ! = not active in a repeat; [ ] = another dose, or the depositor's remark. Calls come from the whole dose curve; as a rule, active = well fitted curve in the direction sought with a large enough effect; inconclusive = small, poorly fitted or top-dose-only effect, or another doubt; inactive = no such curve, though single readings can be large; an effect the other way counts as inactive or inconclusive. Potency is the fitted concentration of half-maximal effect.
SMILES,JMJD2A Tudor,G9a block,BAZ2B inh,Sfp PPTase inh,HP1b binding inh
CC(=O)N1CCN(S(=O)(=O)c2cccc(C(=O)Nc3ccc4c(c3)CCC4)c2)CC1,-20%,28µM*,18%,5%,28%
N/C(=N\OS(=O)(=O)c1ccc(Cl)cc1)c1ccncc1,-15%,2.5µM*,7%,10%,-17%
CC1=NN(C(N)=S)C(=O)C1N=Nc1ccc(O)cc1 (centres undefined),-8%[11.4 µM],?,-21%,14µM*,-27%
Cc1ccc(C(C)C)c(OCC#CCN2CCOCC2)c1,22µM*,7.9µM*,50µM*,?,?
CS(=O)(=O)c1ccc(S(=O)CC(=O)Oc2ccc(Cl)cc2)c([N+](=O)[O-])c1 (centres undefined),-5%,6.3µM*,-2%,?,9%
N#CCSc1nc(-c2ccccc2)cs1,5%,-23%[59 µM],32%,-12%,49%
Cc1ccc(S(=O)(=O)N(CC(=O)NCCSc2ccccn2)c2cc(C)cc(C)c2)cc1,-21%,-1%,-32%,16%,37%
O=C(Nc1ccccc1Br)c1ccc(N2CCCC2=O)cc1,-6%,1%[0.501 µM],0%,nt,22%
Cc1cccc(N2CCN(C(=O)c3ccc4[nH]c(C)c(C)c4c3)CC2)c1C,?,nt,nt,nt,-38%
O=C(/C=C/Nc1ccccc1)c1ccc(Oc2ncccn2)cc1,-2%,88%[59 µM],-5%,11%,19%
COc1ccc(C(CNS(=O)(=O)c2ccccc2)N2CCN(C)CC2)cc1 (centres undefined),-8%,-50%,-6%,nt,28%
CCc1cccc(NS(=O)(=O)c2ccc3c(c2)N(C)CCO3)c1,32µM*,?,?,3%,-9%
COc1ccc(-c2nc(N3CCN(C)CC3)sc2-c2ccc(OC)cc2)cc1,22µM*,14µM*,28µM*,?,50µM*
Cc1cccc(OCc2n[nH]c(=S)n2Cc2ccccc2)c1,?,18µM*,-26%,11%,-11%
N#C/C(=C\c1ccncc1)c1nc2ccccc2o1,-23%,?,-17%,?,1%
Cc1cc(C)cc(OCC(=O)N(C)CC(=O)Nc2ccc(N3CCOCC3)cc2)c1,-6%,35µM*,5%,nt,24%
Cc1csc(Nc2cccc3ccccc23)n1,?,45µM*,50µM*,1%,?
COc1cccc(-c2cnc(NCc3cc(Cl)ccc3O)n2C)c1,4.5µM*,8.9µM*,40µM*,?,?
O=C(CNC(=O)c1nn(Cc2ccccc2)c(=O)c2ccccc12)Nc1ccc(F)c(F)c1F,-12%,nt,nt,nt,14%[57 µM]
Cc1[nH]c2ccc(OC(=O)N3CCOCC3)cc2c1C(=O)OC(C)C,-4%,22%[12.7 µM],9%,14%,20%
COc1ccc2ccccc2c1CN1CCN(C)CC1,28%,-30%[59 µM],-29%,1%,25%
COc1ccc(CCNC(=O)c2cc(-c3ccco3)nc3ccccc23)cc1,45µM*,nt,nt,nt,?
O=C(/C=C/c1ccco1)c1ccc(O)cc1,nt,?,?,22µM*,nt
COCCNc1nc2nonc2nc1N(C)Cc1cccc2cnccc12,-14%,-43%,-18%,7%,-8%
CC(=O)N(CCN(C)C)c1nc2cc3c(cc2s1)OCCO3,-9%,nt,-8%,11%,35%
Cc1ccc(Nc2nc(N)c([N+](=O)[O-])c(N3CCCC(C)C3)n2)cc1C (centres undefined),25µM*,20µM*,?,11%,?
